Experimental data published in PubChem BioAssay AID1159580 (chemical genetic matrix, 2015).
Hit rate of the full screen: of about 5,500 compounds, about 2,000 (36%) were called active. Another 18% or so got no clear call; they are omitted. This is one part of the list. A number with no mark means an inactive call. No stated cut-off is given here; in the data, active means normalized growth mostly below about 0.91 (no sharp cut-off); inconclusive means no clear call, values can overlap the other calls; inactive means mostly above about 0.92.

Test: chemical genetic growth profiling, strain panel (AID 1159580);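 further: tested at 20 µM; growth read once vehicle control cultures reached saturation at 30 °C; 1 = growth at the plate median or of vehicle wells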
Settings: growth OD

COc1ccc2c(c1)OC1(O)COc3cc(OC)c(OC)cc3C1=C2 (configuration not stated)
normalized growth (S. cerevisiae deletion strains, locus YJR075W, strain HOC1, stronger effect = lower value): 0.956
normalized growth (S. cerevisiae deletion strains, locus YKL009W, strain mrt4, stronger effect = lower value): 0.965
normalized growth (S. cerevisiae deletion strains, locus YKL068W, stronger effect = lower value): 0.99
normalized growth (S. cerevisiae deletion strains, locus YKL085W, strain MDH1 (second series), stronger effect = lower value): 0.98
normalized growth (S. cerevisiae deletion strains, locus YKL085W, strain MDH1, stronger effect = lower value): 0.98
normalized growth (S. cerevisiae deletion strains, locus YKL160W, strain elf1, stronger effect = lower value): 1
normalized growth (S. cerevisiae deletion strains, locus YKL190W, strain CNB1, stronger effect = lower value): 1.01
normalized growth (S. cerevisiae deletion strains, locus YKR001C, strain vps1, stronger effect = lower value): 0.949
normalized growth (S. cerevisiae deletion strains, locus YKR026C, strain gcn3, stronger effect = lower value): 0.974
normalized growth (S. cerevisiae deletion strains, locus YKR091W, strain srl3, stronger effect = lower value): 0.979
normalized growth (S. cerevisiae deletion strains, locus YLL001W, strain dnm1, stronger effect = lower value): 0.944
normalized growth (S. cerevisiae deletion strains, locus YLL026W, stronger effect = lower value): 0.985
normalized growth (S. cerevisiae deletion strains, locus YLL041C, strain sdh2, stronger effect = lower value): 0.987
normalized growth (S. cerevisiae deletion strains, locus YLR027C, strain aat2, stronger effect = lower value): 0.985
normalized growth (S. cerevisiae deletion strains, locus YLR039C, strain RIC1, stronger effect = lower value): 0.974
normalized growth (S. cerevisiae deletion strains, locus YLR058C, strain SHM2, stronger effect = lower value): 1
normalized growth (S. cerevisiae deletion strains, locus YLR102C, strain apc9, stronger effect = lower value): 0.99
normalized growth (S. cerevisiae deletion strains, locus YLR113W, strain HOG1, stronger effect = lower value): 0.939
normalized growth (S. cerevisiae deletion strains, locus YLR221C, strain rsa3, stronger effect = lower value): 0.96
normalized growth (S. cerevisiae deletion strains, locus YLR258W, strain gsy2, stronger effect = lower value): 0.986
normalized growth (S. cerevisiae deletion strains, locus YLR262C, strain YPT6 (second series), stronger effect = lower value): 0.926
normalized growth (S. cerevisiae deletion strains, locus YLR262C, strain YPT6, stronger effect = lower value): 0.961
normalized growth (S. cerevisiae deletion strains, locus YLR268W, strain sec22, stronger effect = lower value): 0.96
normalized growth (S. cerevisiae deletion strains, locus YLR320W, strain mms22, stronger effect = lower value): 0.925
normalized growth (S. cerevisiae deletion strains, locus YLR330W, strain CHS5, stronger effect = lower value): 0.997
normalized growth (S. cerevisiae deletion strains, locus YLR342W, strain FKS1 (second series), stronger effect = lower value): 0.91
normalized growth (S. cerevisiae deletion strains, locus YLR342W, strain FKS1, stronger effect = lower value): 0.976
normalized growth (S. cerevisiae deletion strains, locus YLR357W, strain rsc2, stronger effect = lower value): 0.983
normalized growth (S. cerevisiae deletion strains, locus YLR370C, strain arc18, stronger effect = lower value): 0.985
normalized growth (S. cerevisiae deletion strains, locus YLR371W, strain rom2, stronger effect = lower value): 0.99
normalized growth (S. cerevisiae deletion strains, locus YLR384C, strain iki3, stronger effect = lower value): 0.985
normalized growth (S. cerevisiae deletion strains, locus YLR418C, strain cdc73, stronger effect = lower value): 0.955
normalized growth (S. cerevisiae deletion strains, locus YML016C, strain PPZ1, stronger effect = lower value): 1.01
normalized growth (S. cerevisiae deletion strains, locus YML032C, strain rad52, stronger effect = lower value): 0.957
normalized growth (S. cerevisiae deletion strains, locus YML120C, strain ndi1, stronger effect = lower value): 0.989
normalized growth (S. cerevisiae deletion strains, locus YML124C, strain tub3, stronger effect = lower value): 0.986
normalized growth (S. cerevisiae deletion strains, locus YMR058W, strain fet3, stronger effect = lower value): 0.978
normalized growth (S. cerevisiae deletion strains, locus YMR078C, strain ctf18, stronger effect = lower value): 0.98
normalized growth (S. cerevisiae deletion strains, locus YMR125W, strain sto1, stronger effect = lower value): 0.985
normalized growth (S. cerevisiae deletion strains, locus YMR129W, stronger effect = lower value): 0.977
normalized growth (S. cerevisiae deletion strains, locus YMR205C, strain PFK2, stronger effect = lower value): 0.954
normalized growth (S. cerevisiae deletion strains, locus YMR223W, strain ubp8, stronger effect = lower value): 0.951
normalized growth (S. cerevisiae deletion strains, locus YMR231W, strain pep5, stronger effect = lower value): 0.983
normalized growth (S. cerevisiae deletion strains, locus YMR263W, strain SAP30, stronger effect = lower value): 1.01
normalized growth (S. cerevisiae deletion strains, locus YMR307W, strain GAS1, stronger effect = lower value): 0.984
normalized growth (S. cerevisiae deletion strains, locus YNL067W, strain RPL9B, stronger effect = lower value): 0.998
normalized growth (S. cerevisiae deletion strains, locus YNL071W, strain lat1, stronger effect = lower value): 0.945
normalized growth (S. cerevisiae deletion strains, locus YNL128W, strain TEP1, stronger effect = lower value): 1.02
normalized growth (S. cerevisiae deletion strains, locus YNL153C, strain GIM3, stronger effect = lower value): 1.03
normalized growth (S. cerevisiae deletion strains, locus YNL183C, strain NPR1, stronger effect = lower value): 0.892
normalized growth (S. cerevisiae deletion strains, locus YNL209W, strain ssb2, stronger effect = lower value): 0.993
normalized growth (S. cerevisiae deletion strains, locus YNL233W, strain BNI4, stronger effect = lower value): 0.971
normalized growth (S. cerevisiae deletion strains, locus YNL248C, strain rpa49, stronger effect = lower value): 0.996
normalized growth (S. cerevisiae deletion strains, locus YNL250W, strain rad50, stronger effect = lower value): 0.998
normalized growth (S. cerevisiae deletion strains, locus YNL271C, strain bni1, stronger effect = lower value): 0.98
normalized growth (S. cerevisiae deletion strains, locus YNL298W, strain CLA4, stronger effect = lower value): 0.98
normalized growth (S. cerevisiae deletion strains, locus YNL307C, strain MCK1, stronger effect = lower value): 0.848 (active)
normalized growth (S. cerevisiae deletion strains, locus YNL322C, strain KRE1 (second series), stronger effect = lower value): 0.991
normalized growth (S. cerevisiae deletion strains, locus YNL322C, strain KRE1, stronger effect = lower value): 1
normalized growth (S. cerevisiae deletion strains, locus YNR049C, strain mso1, stronger effect = lower value): 0.992
normalized growth (S. cerevisiae deletion strains, locus YNR052C, strain pop2, stronger effect = lower value): 0.98
normalized growth (S. cerevisiae deletion strains, locus YOL006C, strain TOP1, stronger effect = lower value): 0.945
normalized growth (S. cerevisiae deletion strains, locus YOL012C, strain htz1): 0.969
normalized growth (S. cerevisiae deletion strains, locus YOL147C, strain pex11, stronger effect = lower value): 0.986
normalized growth (S. cerevisiae deletion strains, locus YOR001W, strain rrp6, stronger effect = lower value): 0.915
normalized growth (S. cerevisiae deletion strains, locus YOR061W, strain CKA2, stronger effect = lower value): 1.01
normalized growth (S. cerevisiae deletion strains, locus YOR069W, strain VPS5, stronger effect = lower value): 1.01
normalized growth (S. cerevisiae deletion strains, locus YOR070C, strain gyp1, stronger effect = lower value): 0.985
normalized growth (S. cerevisiae deletion strains, locus YOR080W, strain dia2, stronger effect = lower value): 0.97
normalized growth (S. cerevisiae deletion strains, locus YOR083W, strain WHI5, stronger effect = lower value): 0.982
normalized growth (S. cerevisiae deletion strains, locus YOR106W, strain vam3, stronger effect = lower value): 0.995
normalized growth (S. cerevisiae deletion strains, locus YOR136W, strain idh2, stronger effect = lower value): 0.975
normalized growth (S. cerevisiae deletion strains, locus YOR144C, strain elg1, stronger effect = lower value): 0.987
normalized growth (S. cerevisiae deletion strains, locus YOR184W, strain ser1, stronger effect = lower value): 0.899
normalized growth (S. cerevisiae deletion strains, locus YOR231W, strain MKK1, stronger effect = lower value): 0.92
normalized growth (S. cerevisiae deletion strains, locus YOR265W, strain rbl2, stronger effect = lower value): 0.982
normalized growth (S. cerevisiae deletion strains, locus YOR270C, strain vph1, stronger effect = lower value): 0.904
normalized growth (S. cerevisiae deletion strains, locus YOR290C, strain snf2, stronger effect = lower value): 0.998
normalized growth (S. cerevisiae deletion strains, locus YOR316C, strain cot1, stronger effect = lower value): 0.996
normalized growth (S. cerevisiae deletion strains, locus YPL051W, strain arl3, stronger effect = lower value): 0.949
normalized growth (S. cerevisiae deletion strains, locus YPL055C, strain LGE1, stronger effect = lower value): 1.02
normalized growth (S. cerevisiae deletion strains, locus YPL078C, strain atp4, stronger effect = lower value): 0.999
normalized growth (S. cerevisiae deletion strains, locus YPL106C, strain sse1, stronger effect = lower value): 0.991
normalized growth (S. cerevisiae deletion strains, locus YPL240C, strain hsp82, stronger effect = lower value): 0.988
normalized growth (S. cerevisiae deletion strains, locus YPL241C, strain CIN2, stronger effect = lower value): 1
normalized growth (S. cerevisiae deletion strains, locus YPL256C, strain CLN2, stronger effect = lower value): 0.902
normalized growth (S. cerevisiae deletion strains, locus YPR119W, strain clb2, stronger effect = lower value): 0.983
normalized growth (S. cerevisiae deletion strains, locus YPR141C, strain kar3, stronger effect = lower value): 0.994
normalized growth (S. cerevisiae deletion strains, locus YPR163C, strain tif3, stronger effect = lower value): 0.983
normalized growth (S. cerevisiae deletion strains, locus YPR167C, strain met16, stronger effect = lower value): 0.984
normalized growth (S. cerevisiae deletion strains, strain wtn01, stronger effect = lower value): 0.981
normalized growth (S. cerevisiae strains, strain wild type, stronger effect = lower value): 0.987
